# Pf growth 48h: inhibits P. falciparum growth in the first generation, 48 h | P. falciparum luciferase growth in erythrocytes, 48 h | Potency, µM (series often up to 28.7 µM), for inactives: at the top dose activity change, negative = inhibition, actives largely listed as inhibitors | 310,000 compounds, 5.9% hits; note: potency is the fitted concentration of half-maximal effect
#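 First compound was added to culture medium, then infected red cells at 0.1% parasitemia and 2% hematocrit (final). After incubation at 37 C under 5% CO2, luciferase detection reagent was dispensed and light output recorded.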
# HCMV inh: blocks human cytomegalovirus replication | 410,000 compounds, 4.5% hits | HFF cells, HCMV-luciferase reporter, 72 h; hits give low values | activity change, negative = inhibition, % at 57.5 µM | AID 1259415; in the data active = activity change below about -60%; inconclusive = no clear call, values can overlap the other calls; inactive = above about -39%
#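 HFF cells seeded 16 h at 37C, treated with compounds, infected with luciferase-reporter HCMV at MOI 1 PFU/cell; luciferase read at 72 h post infection, normalized to buffer-only and Salinomycin controls.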
# Lassa entry inh: blocks Lassa virus binding to or entry into cells | 300,000 compounds, 1.2% hits | AID 540256 | Lassa virus pseudotype entry inhibition, cell reporter | Potency, µM (doses to about 37.9 µM), for the others: top-dose activity change, negative = inhibition, actives largely listed as inhibitors; calls by dose curve; tested in HEK293 cells; note: potency is the fitted concentration of half-maximal effect; nearly all actives have a fitted effect of over 50% in size
# HCV inhibitor: blocks hepatitis C virus. Huh7.5.1 HCVcc-Cre infection, luciferase reporter, 44 h. Potency, µM (titrated, usually from 41.8 µM), inactives show top-dose activity change, negative = inhibition, most hits filed as inhibitors. 340,000 compounds, 3.4% hits. AID 651820; note: potency is the fitted concentration of half-maximal effect
#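 Seed cells (1,000/well) for 4 h; treat with compound and infect with HCVcc-Cre, moi about 0.5. Incubate 44 h, then detect luciferase activity.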
# Pf growth 96h: P. falciparum growth inhibition at 96 hour, primary screen for plastid delayed-death inhibitors. P. falciparum luciferase reporter growth, 96 h. Potency, µM (series often up to 28.7 µM), inactives show at the highest dose activity change, negative = inhibition, usual class: inhibitors. 320,000 compounds, 6.9% hits. AID 504834; note: potency is the fitted concentration of half-maximal effect
#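 Erythrocytes infected with luciferase-expressing P. falciparum were dispensed at 2% hematocrit and 0.05% parasitemia (final), then incubated with compounds 96 hours at 37 C in 5% CO2. Luminescence after detection reagent addition reported growth.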
# Marburg entry inh: Marburg virus entry inhibition; AID 540276; Potency, µM (highest dose often 37.8 µM), without a hit: at the top dose activity change, negative = inhibition, hits mostly inhibitors; 300,000 compounds, 1.8% hits; Marburg virus pseudotyped entry inhibition, cell reporter; calls by dose curve; tested in HEK293 cells; note: potency is the fitted concentration of half-maximal effect
# The depositor's hits bear a star; ? = inconclusive; . = no result shown; [ ] = remark or other dose. Rows were chosen to be rich in hits. Some 14% of all compounds tested hit in one or more screens of this group. Unless noted, calls come from the whole dose curve; as a rule, active = well fitted inhibition curve with a large enough effect; inconclusive = small, poorly fitted or top-dose-only effect, or another doubt; inactive = no such curve, though single readings can be large or run the other way. % is set by controls: 0 for no effect and ±100 for the full control effect.
SMILES,Pf growth 48h,HCMV inh,Lassa entry inh,HCV inhibitor,Pf growth 96h,Marburg entry inh
Cc1cc(NC(=O)CCn2c(=O)c3cccn3c3cccnc32)ccc1Br,.,-35,24%[46.1 µM],.,.,.
CCN1CCN(c2ccc(NC(=O)CCc3c(C)nc4c(-c5ccc(F)cc5)c(C)nn4c3C)cc2)CC1,?,-60*,.,2.5µM*,?,.
CC1CC(=O)Nc2ccccc2N1S(=O)(=O)c1ccccc1 (stereo not drawn),-9%,-8,6%,3%,7%,5%
NC[C@@H](O)c1ccc(O)c(O)c1,.,.,.,.,.,14µM*
C=C1SC(=Nc2c(C)cccc2Cl)N(C(=O)c2sc3ccccc3c2Cl)C12CCCCC2,?,?,.,-5%,1.9µM*,.
COc1ccc(NC(=O)c2cc3c(-c4ccccc4F)nn(C)c3s2)c(OC)c1,.,-18,-27%[46.1 µM],.,.,9%[46.1 µM]
CN(C)c1ccc(CNC(=O)C2CCN(C(=O)c3ccc(-n4ccc5ccccc54)s3)CC2)cc1,.,-2,?,.,.,.
Cc1ccnc(N2CCC(C(=O)Nc3cccc(C(F)(F)F)c3)CC2)n1,?,4,?,-20%,6%,?
O=C(NCc1ccco1)c1ccc(Cn2c(=O)c3sccc3n(Cc3cccc(F)c3)c2=O)cc1,.,-61*,.,?,2.6µM*,-1%

# High-throughput results deposited in PubChem by National Center for Advancing Translational Sciences (NCATS).
